Screens as filed in PubChem.
A selection follows.
aSyn UTR act = Activators via SNCA 5'UTR binding, MLPCN. alpha-synuclein 5'UTR reporter, activators screen. activity score, % (tested at 7.5 µM), hits read low. 300,000 tested, 7.1% active. AID 1814; in the data active means activity score below about -60%
A number is an active result; i = inactive.

SMILES | aSyn UTR act
CC(C)Oc1ccc(/C=N/NC(N)=S)cc1 | -116
O=C(Nc1ccc(Oc2c(F)c(F)c(F)c(F)c2F)cc1)OC1CCN2Cc3ccccc3N=C12 (stereo not given) | i
COc1ccc2nc3sc(C(=O)NCc4cccs4)c(N)c3cc2c1 | -97
Cn1c(SCc2ccccc2F)nc2cccnc21 | -101
CC1=C/C(=N\NC(=S)NCCc2ccccc2)CC(C)(C)C1 | -80.3
O=[N+]([O-])c1ccc(N/N=C2\CC3CC=CC23)cc1 (stereo not given) | -99.8
N#C/C(=C\c1cn(Cc2cccc(F)c2)c2ccccc12)C(=O)NCc1ccco1 | i
CN(C)CCCN(C(=O)c1ccco1)c1nc2cc3c(cc2s1)OCO3 | -185
CC1CCN(C(=S)NCCc2ccccc2)CC1 | -138
O=c1cc(N2CCN(c3ccccc3Cl)CC2)[nH]c(=O)n1Cc1ccc(F)cc1 | -72
COCCCOc1ccnc(CS(=O)c2nc3ccccc3[nH]2)c1C (stereo not given) | -111
CC1CCC(=O)N(CCOc2ccccc2)CC1 (stereo not given) | -80
Brc1ccc(-c2nnc(-c3cccnc3)o2)cc1 | -143.8
O=C(Nc1ccc2oc(-c3ccccc3)nc2c1)c1cc(-n2cnnc2)ccc1Cl | -63.9
COc1cccc(CNc2ccccn2)c1O | -99.9
O=C(NC(=S)Nc1cccnc1Cl)c1ccc(Cl)cc1 | -153.9
COc1ccc(/C=C/C(=O)Nc2ccccc2C(=O)N2CCCC2)cc1 | -86
COc1cc2c(cc1NC(=O)C(C)OC(=O)C1CC(=O)N(Cc3ccco3)C1)oc1ccccc12 (stereo not given) | -127
N=c1oc2ccccc2cc1C(=O)NC1CCCCCC1 | -115.7
CN(C)c1ccc(NC(=O)CN2CCc3ccccc3C2)cc1 | -78.7
COc1ccc(-c2nn(-c3ccccc3)cc2/C=N/NC(=O)c2ccc3c(c2)OCO3)cc1 | -116.1
CCOC(=O)c1cc2c(s1)-c1c(C)cccc1OC2 | -164
Fc1ccc(-c2nc(-c3cccs3)no2)cc1 | -134
O=[N+]([O-])c1cc(Cl)cc(/C=N\Nc2ccccn2)c1O | i
CCN1CCCC1CNC(=O)c1cc(COc2ccc(C)c(C)c2)on1 (stereo not given) | -63
SMILES | aSyn UTR act
Cc1ccnc2nc(C(=O)Nc3cc(Cl)ccc3N3CCOCC3)nn12 | -77
Cc1cc(C(=O)COC(=O)c2ccc(Br)o2)c(C)n1Cc1ccco1 | -116
O=C(COc1ccc(Cl)cc1)Nc1ccc(Cl)cn1 | -125
Cc1cc(/C=C2\SC(=S)N(C)C2=O)c(C)n1-c1ccccc1O | -126
O=C(O)c1cc(N/N=C/c2cccc3ccccc23)ccc1Cl | -131.3
C=CCSc1n[nH]c(-c2ccc(OC)cc2)n1 | -165.0
O=C(OC1CCCCC1)c1cc2ccccc2oc1=O | -109.2
COc1ccc2cc(CCC(C)=O)ccc2c1 | -126
COc1ccc(Cc2nc3ccc(C(=O)NCC(C)(C)OC)cc3o2)cc1 | -116.0
COc1ccc(C(=O)NCCOc2ccccc2Cl)c(OC)c1OC | -154
O=C(Nc1cccc(-c2ccc(N3CCOCC3)nn2)c1)c1ccc(Cl)cc1 | -86
CC(C)C(=O)Nc1nnc(NC(=S)Nc2ccccc2)s1 | -127
CSc1nc2ccc(NC(=O)NC(=O)c3c(F)cccc3F)cc2s1 | -124.7
Cc1ccc(-c2nnc(SCC#CCOC(=O)c3ccco3)o2)cc1 | -66
COc1ccc(N2C(=O)c3ccccc3NC2c2ccc(OC)c(COc3ccccn3)c2)cc1 (stereo not given) | -77
Cc1cccc(Nc2nn3c(=O)c4ccccc4nc3s2)c1 | -160
COc1ccc(-c2cn3cc(Br)cnc3n2)cc1 | -123
CC(=O)c1ccc(NC(=O)c2ccn(C(=O)OCC(C)C)n2)cc1 | -86
CCOc1ccccc1C(=O)N[C@H](C(=O)Nc1nc2c(s1)CCCC2)C(C)C | -87
COc1ccc(C(=S)Nc2ccc(N(C)C)cc2)cc1 | -99
CCOc1ccc(-c2cc(C(=O)N3CCCC3)c3ccccc3n2)cc1 | -68
Cc1cc(SCC(=O)c2ccccc2)nc(=O)[nH]1 | -106.7
O=c1c2ccccc2nnn1COc1ccc(Cl)cc1Br | -154
O=C1C(Cl)=C(Nc2ccccc2O)C(=O)N1CCc1ccccc1 | -87.3
O=C(COc1ccccc1)Nc1nnc(C23CC4CC(CC(C4)C2)C3)s1 | -75
SMILES | aSyn UTR act
O=C(Nc1cccc(S(=O)(=O)N2CCCCC2)c1)c1ccc([N+](=O)[O-])o1 | -268.3
COc1ccc(CNC(=O)c2noc3c2CCCCC3)cc1 | -62
CN1CCN(c2ccc([N+](=O)[O-])cc2C(=O)c2ccc(Br)cc2)CC1 | i
O=C(NCCCc1ccccn1)C1CCC(=O)N(Cc2cccc(F)c2)C1 (stereo not given) | -117
O=[N+]([O-])c1cccc(-c2ccc(SCc3ccccn3)nn2)c1 | -97
COc1cccc(C(=O)Nc2ccccc2)c1 | -122.5
COc1ccc2c(c1)Cc1sc(NC(=O)c3cccs3)nc1-2 | -242.4
CCc1nnc(NC(=O)c2ccc(-c3ccccc3F)o2)s1 | -65.0
CC1CCCN(c2ccc(C(=O)NCC3CCCO3)cn2)C1 (stereo not given) | -88
CCOc1ccccc1-c1nc(-c2ccc(C)nc2OC)no1 | -207.0
O=C(/C=C/Nc1ccccc1C(=O)O)c1cccs1 | -72
O=C(/C=C/c1ccco1)Nc1nc(-c2ccc(F)c(F)c2)cs1 | -100
O=C(Nc1cccc(-c2ccc(N3CCCCC3)nn2)c1)C(F)(F)F | i
C=CCn1c2ccccc2c(=O)c2cc(C#Cc3ccsc3)ccc21 | -211
Cc1cccc(NC(=O)c2oc3c(c2C)C(=O)CC(C)(C)C3)n1 | -83
CCOc1ccc(C2C(C(=O)c3ccc(C)o3)=C(O)C(=O)N2c2nc(C)c(C(=O)OC)s2)cc1 (stereo not given) | -92
CCOC(=O)c1ccc(COc2ccc(C(C)C)cc2)o1 | -128.5
COc1ccc(-c2csc(N3CCC(c4ccccc4)C3)n2)cc1 (stereo not given) | -114.1
C=CCNCCCCOc1ccc(OCc2ccccc2)cc1 | -80
O=C(Nc1nccs1)c1ccc(-c2ccc(F)c(Cl)c2)o1 | -150.7
COc1cc2c(cc1NC(=O)C(C)OC(=O)/C=C/c1ccc(OC(F)F)cc1)oc1ccccc12 (stereo not given) | -150
Oc1oc(-c2ccccc2)nc1/C=N/c1ccccn1 | -86.1
O=C(Nc1ccccc1)Nc1cc(OCC(F)(F)F)cc(OCC(F)(F)F)c1 | i
C/C(=N\NC(=O)COc1ccccc1-c1ccccc1)c1ccccn1 | i
CCOC(=O)c1c(C)[nH]c(N=Nc2cccc(OC)c2)c1C | -208.2
SMILES | aSyn UTR act
N#C/C(=N\Nc1cccc2ccccc12)c1nnc2n1CCCCC2 | -71
N/C(=N\OC(=O)c1cccc(Br)c1)c1ccc(Br)cc1 | -95.8
CCN(CC)S(=O)(=O)c1cc([N+](=O)[O-])ccc1NNC(=O)Nc1ccc(Cl)c(Cl)c1 | i
[O-][n+]1c2cc(C(F)(F)F)ccc2c2n1CCN=C2c1ccc(Cl)cc1 | -65.1
CCCc1cc2c(=O)c(-c3ccccn3)coc2cc1OC | -158
Cc1ccc(-c2csc(NC(=O)c3ccc(F)cc3)c2C(=O)O)cc1 | -105
CCC(NC(=O)c1cc(COc2ccc(Cl)cc2OC)on1)c1ccncc1 (stereo not given) | -121
ClCc1csc(N/N=C/c2cccs2)n1 | -72
O=C(CSc1ccc(F)cc1)Nc1ccc(N2CCOCC2)cc1 | -74.1
COc1ccc2nc(NC(=O)c3cccnc3SC)sc2c1 | -130
Cn1c(CN2CCCCC2)nc2cc(NC(=O)c3ccc(Cl)cc3)ccc21 | -65.7
COc1ccc(-c2cc3nc4c(c(=O)n3[nH]2)CCC4)cc1 | -158.2
O=C(NC(=S)Nc1nc2ccc(F)cc2s1)c1ccco1 | -171
O=S(=O)(Nc1ccc(-c2nc3cccnc3s2)cc1)c1cccs1 | -89
CCCCOc1ncnc2c1[nH]c1ccc(F)cc12 | -118
Cc1cc(OCC(=O)N2CCOCC2)ccc1[N+](=O)[O-] | -75.7
O=C(Nc1nc(=O)c2ccccc2s1)c1ccc(Cl)cc1 | -140
CC(=O)C(C)Oc1ccc2c3c(c(=O)oc2c1)CCCCC3 (stereo not given) | -109
